# Assay results reported in PubChem BioAssay (NCI).
# About 83,000 compounds went through this panel and 20% of them were active in at least one assay; those are over-represented in the sample as a whole.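 Testing used 96-well plates and a 48-hour single-concentration exposure. Example: -40 means 40% of the starting cells died.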 A number with no mark means an inactive call. Calls of active or inactive are those of the source. The calls were made as follows: active = growth percent below 10; inactive = the rest.
# Columns and labels:
# Assay in all cases: NCI-60 one-dose screen, 48 h (100 = growth as untreated, 0 = no growth, -100 = all killed)
# Details in all cases: 10 µM unless noted
# SK-MEL-2 melanoma = system: SK-MEL-2 melanoma
# EKVX NSCLC = system: EKVX NSCLC
# SN12C renal = system: SN12C renal
# UO-31 renal = system: UO-31 renal
# ACHN renal = system: ACHN renal
# CAKI-1 renal = system: CAKI-1 renal
# A498 renal = system: A498 renal
# CCRF-CEM leukemia = system: CCRF-CEM leukemia
# MOLT-4 leukemia = system: MOLT-4 leukemia
# SR leukemia = system: SR leukemia
# RPMI-8226 leukemia = system: RPMI-8226 leukemia
# OVCAR-8 ovarian = system: OVCAR-8 ovarian
# OVCAR-5 ovarian = system: OVCAR-5 ovarian
# OVCAR-4 ovarian = system: OVCAR-4 ovarian
# SK-OV-3 ovarian = system: SK-OV-3 ovarian
# IGROV1 ovarian = system: IGROV1 ovarian
# OVCAR-3 ovarian = system: OVCAR-3 ovarian
# HS 578T breast = system: HS 578T breast
# NCI/ADR-RES ovarian = system: NCI/ADR-RES ovarian
# TK-10 renal = system: TK-10 renal
SMILES,growth (SK-MEL-2 melanoma),growth (EKVX NSCLC),growth (SN12C renal),growth (UO-31 renal),growth (ACHN renal),growth (CAKI-1 renal),growth (A498 renal),growth (CCRF-CEM leukemia),growth (MOLT-4 leukemia),growth (SR leukemia),growth (RPMI-8226 leukemia),growth (OVCAR-8 ovarian),growth (OVCAR-5 ovarian),growth (OVCAR-4 ovarian),growth (SK-OV-3 ovarian),growth (IGROV1 ovarian),growth (OVCAR-3 ovarian),growth (HS 578T breast),growth (NCI/ADR-RES ovarian),growth (TK-10 renal)
CC/C(=C\c1ccc(OC)cc1)C(=O)c1ccc(OC)cc1,96%,103%,91.8%,81.1%,96.9%,69.6%,103%,45.6%,91.5%,108%,32.2%,74%,103%,77.2%,106%,67.2%,211%,99.9%,86.7%,–
COc1cc2c(c(O)c1Br)C(=O)c1c(O)cc(C[C@H](C)O)cc1[C@H]2[C@H]1c2cc(C[C@H](C)O)cc(O)c2C(=O)c2c1cc(OC)c(Br)c2O,-38.2% (active),9.77% (active),9.01% (active),-29% (active),-46.1% (active),4.31% (active),–,10.1%,-0.594% (active),-5.41% (active),9.04% (active),10.4%,0.764% (active),11.5%,8.82% (active),2.65% (active),-27.4% (active),9.13% (active),56.3%,–
CCOC(=O)c1cc(C(=O)c2ccc(Br)cc2)n2ccc(/C=C/c3cc[n+](CC(=O)c4ccc(OC)cc4)cc3)cc12,–,95.3%,78%,77.6%,93.6%,93.2%,92%,-23.7% (active),68.3%,-2.64% (active),45.7%,59.9%,102%,86.7%,114%,86%,102%,129%,–,116%
O=C(Nc1ccc(Cl)cc1)c1cc(NCc2cc(O)ccc2O)ccc1O,78.8%,94.1%,76.1%,52.2%,89.6%,99.5%,–,5.54% (active),59.8%,9.06% (active),4.92% (active),70.4%,116%,80.5%,103%,84.2%,48.8%,90%,82.9%,–
Nc1n[nH]c2cccc(C#Cc3cccc(C(=O)Nc4cc(CN5CCOCC5)cc(C(F)(F)F)c4)c3)c12,4.06% (active),60.6%,39.1%,17.6%,27%,48.8%,–,19.4%,–,35.6%,12.9%,28.9%,34.3%,33.1%,82.9%,7.98% (active),46.7%,10.2%,42.1%,–
N#C/C(=C\c1ccc(C(F)(F)F)cc1)c1cc2ccccc2[nH]1,–,97.6%,99.2%,92.9%,104%,83.6%,90.3%,98.1%,91.5%,95.7%,72%,101%,108%,92%,93%,94.5%,104%,104%,104%,140%
COC1=CC(=O)c2ccccc2C1=O,69.3%,110%,84.8%,71.9%,75.6%,95.6%,107%,–,–,–,73%,65.4%,107%,70.4%,101%,–,24.5%,100%,60.8%,–
O=C(CCN1CCCC1)Nc1ccc2c(NCCc3ccccc3)c3ccccc3nc2c1,-58.8% (active),-4.89% (active),-12.5% (active),-10.8% (active),11%,4.47% (active),–,-9.81% (active),-17.6% (active),-16.1% (active),-41.9% (active),3.23% (active),7.44% (active),-24.6% (active),-6.92% (active),-6.54% (active),-37.8% (active),-25.1% (active),71.5%,–
